Measured values as given in PubChem BioAssay AID1159580 (chemical genetic matrix, 2015).
“And” between values parts separate entries of the source, which are not always exact repeats. Equal values may be shown once. Among all 5,500 compounds or so, about 2,000 (36%) were called active. Not shown: some 18% with an inconclusive outcome. No stated cut-off is given here; in the data, active means normalized growth mostly below about 0.91 (no sharp cut-off); inconclusive means no clear call, values can overlap the other calls; inactive means mostly above about 0.92. Some of the results follow.

Assay: chemical genetic growth profiling, strain panel (AID 1159580);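 further: tested at 20 µM; growth read once vehicle control cultures reached saturation at 30 °C; 1 = growth at the plate median or of vehicle wells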
Details: growth OD

Measured: normalized growth

Cc1c(OCC(F)(F)F)ccnc1CS(=O)c1nc2ccccc2[nH]1 (stereo not given)
inactive: S. cerevisiae deletion strains, locus YJR075W, strain HOC1, stronger effect = lower value 0.948 and 0.981 | S. cerevisiae deletion strains, locus YKL009W, strain mrt4, stronger effect = lower value 0.991 | S. cerevisiae deletion strains, locus YKL068W, stronger effect = lower value 0.997 | S. cerevisiae deletion strains, locus YKL085W, strain MDH1 (second series), stronger effect = lower value 0.939 | S. cerevisiae deletion strains, locus YKL085W, strain MDH1, stronger effect = lower value 0.939 | S. cerevisiae deletion strains, locus YKL160W, strain elf1, stronger effect = lower value 1.01 | S. cerevisiae deletion strains, locus YKL190W, strain CNB1, stronger effect = lower value 0.987 | S. cerevisiae deletion strains, locus YKR001C, strain vps1, stronger effect = lower value 0.914 | S. cerevisiae deletion strains, locus YKR026C, strain gcn3, stronger effect = lower value 1 | S. cerevisiae deletion strains, locus YKR091W, strain srl3, stronger effect = lower value 1.01 | S. cerevisiae deletion strains, locus YLL001W, strain dnm1, stronger effect = lower value 1.01 | S. cerevisiae deletion strains, locus YLL026W, stronger effect = lower value 1.02 | S. cerevisiae deletion strains, locus YLL041C, strain sdh2, stronger effect = lower value 1.01 | S. cerevisiae deletion strains, locus YLR027C, strain aat2, stronger effect = lower value 1.01 | S. cerevisiae deletion strains, locus YLR039C, strain RIC1, stronger effect = lower value 0.985 | S. cerevisiae deletion strains, locus YLR058C, strain SHM2, stronger effect = lower value 0.966 | S. cerevisiae deletion strains, locus YLR102C, strain apc9, stronger effect = lower value 1 | S. cerevisiae deletion strains, locus YLR221C, strain rsa3, stronger effect = lower value 1 | S. cerevisiae deletion strains, locus YLR258W, strain gsy2, stronger effect = lower value 1.02 | S. cerevisiae deletion strains, locus YLR262C, strain YPT6 (second series), stronger effect = lower value 1.05 | S. cerevisiae deletion strains, locus YLR262C, strain YPT6, stronger effect = lower value 0.998 | S. cerevisiae deletion strains, locus YLR320W, strain mms22, stronger effect = lower value 1.01 | S. cerevisiae deletion strains, locus YLR330W, strain CHS5, stronger effect = lower value 0.987 | S. cerevisiae deletion strains, locus YLR342W, strain FKS1 (second series), stronger effect = lower value 0.926 | S. cerevisiae deletion strains, locus YLR342W, strain FKS1, stronger effect = lower value 1.04 | S. cerevisiae deletion strains, locus YLR357W, strain rsc2, stronger effect = lower value 1.01 | S. cerevisiae deletion strains, locus YLR370C, strain arc18, stronger effect = lower value 1.02 | S. cerevisiae deletion strains, locus YLR371W, strain rom2, stronger effect = lower value 0.989 | S. cerevisiae deletion strains, locus YLR384C, strain iki3, stronger effect = lower value 1.02 | S. cerevisiae deletion strains, locus YML016C, strain PPZ1, stronger effect = lower value 0.979 | S. cerevisiae deletion strains, locus YML032C, strain rad52, stronger effect = lower value 0.93 | S. cerevisiae deletion strains, locus YML120C, strain ndi1, stronger effect = lower value 1.02 | S. cerevisiae deletion strains, locus YML124C, strain tub3, stronger effect = lower value 0.997 | S. cerevisiae deletion strains, locus YMR058W, strain fet3, stronger effect = lower value 1.01 | S. cerevisiae deletion strains, locus YMR078C, strain ctf18, stronger effect = lower value 0.989 | S. cerevisiae deletion strains, locus YMR125W, strain sto1, stronger effect = lower value 1.02 | S. cerevisiae deletion strains, locus YMR129W, stronger effect = lower value 1.02 | S. cerevisiae deletion strains, locus YMR205C, strain PFK2, stronger effect = lower value 1.04 | S. cerevisiae deletion strains, locus YMR223W, strain ubp8, stronger effect = lower value 0.981 | S. cerevisiae deletion strains, locus YMR231W, strain pep5, stronger effect = lower value 1.02 | S. cerevisiae deletion strains, locus YMR263W, strain SAP30, stronger effect = lower value 0.97 and 0.99 | S. cerevisiae deletion strains, locus YMR307W, strain GAS1, stronger effect = lower value 0.907 | S. cerevisiae deletion strains, locus YNL067W, strain RPL9B, stronger effect = lower value 0.958 | S. cerevisiae deletion strains, locus YNL071W, strain lat1, stronger effect = lower value 1.01 | S. cerevisiae deletion strains, locus YNL128W, strain TEP1, stronger effect = lower value 0.974 | S. cerevisiae deletion strains, locus YNL153C, strain GIM3, stronger effect = lower value 0.956 | S. cerevisiae deletion strains, locus YNL175C, strain NOP13, stronger effect = lower value 0.996 | S. cerevisiae deletion strains, locus YNL197C, strain WHI3, stronger effect = lower value 0.998 | S. cerevisiae deletion strains, locus YNL209W, strain ssb2, stronger effect = lower value 1.01 | S. cerevisiae deletion strains, locus YNL224C, strain SQS1, stronger effect = lower value 0.993 | S. cerevisiae deletion strains, locus YNL233W, strain BNI4, stronger effect = lower value 0.941 | S. cerevisiae deletion strains, locus YNL248C, strain rpa49, stronger effect = lower value 1.02 | S. cerevisiae deletion strains, locus YNL250W, strain rad50, stronger effect = lower value 0.902 | S. cerevisiae deletion strains, locus YNL322C, strain KRE1 (second series), stronger effect = lower value 1.02 | S. cerevisiae deletion strains, locus YNL322C, strain KRE1, stronger effect = lower value 0.998 | S. cerevisiae deletion strains, locus YNR049C, strain mso1, stronger effect = lower value 1.01 | S. cerevisiae deletion strains, locus YNR052C, strain pop2, stronger effect = lower value 0.98 | S. cerevisiae deletion strains, locus YOL006C, strain TOP1, stronger effect = lower value 0.989 | S. cerevisiae deletion strains, locus YOL012C, strain htz1 0.898 | S. cerevisiae deletion strains, locus YOL147C, strain pex11, stronger effect = lower value 0.965 | S. cerevisiae deletion strains, locus YOR001W, strain rrp6, stronger effect = lower value 1.02 | S. cerevisiae deletion strains, locus YOR061W, strain CKA2, stronger effect = lower value 0.992 | S. cerevisiae deletion strains, locus YOR069W, strain VPS5, stronger effect = lower value 0.989 | S. cerevisiae deletion strains, locus YOR070C, strain gyp1, stronger effect = lower value 1.02 | S. cerevisiae deletion strains, locus YOR080W, strain dia2, stronger effect = lower value 1.01 | S. cerevisiae deletion strains, locus YOR083W, strain WHI5 (second series), stronger effect = lower value 0.966 | S. cerevisiae deletion strains, locus YOR083W, strain WHI5, stronger effect = lower value 1.01 | S. cerevisiae deletion strains, locus YOR106W, strain vam3, stronger effect = lower value 0.991 | S. cerevisiae deletion strains, locus YOR136W, strain idh2, stronger effect = lower value 0.979 | S. cerevisiae deletion strains, locus YOR144C, strain elg1, stronger effect = lower value 0.977 | S. cerevisiae deletion strains, locus YOR184W, strain ser1, stronger effect = lower value 0.881 | S. cerevisiae deletion strains, locus YOR231W, strain MKK1, stronger effect = lower value 0.91 | S. cerevisiae deletion strains, locus YOR265W, strain rbl2, stronger effect = lower value 1.02 | S. cerevisiae deletion strains, locus YOR270C, strain vph1, stronger effect = lower value 1.06 | S. cerevisiae deletion strains, locus YOR290C, strain snf2, stronger effect = lower value 1.01 | S. cerevisiae deletion strains, locus YOR316C, strain cot1, stronger effect = lower value 0.988 | S. cerevisiae deletion strains, locus YPL051W, strain arl3, stronger effect = lower value 0.993 | S. cerevisiae deletion strains, locus YPL055C, strain LGE1, stronger effect = lower value 0.955 and 0.953 | S. cerevisiae deletion strains, locus YPL078C, strain atp4, stronger effect = lower value 1.02 | S. cerevisiae deletion strains, locus YPL106C, strain sse1, stronger effect = lower value 1.01 | S. cerevisiae deletion strains, locus YPL240C, strain hsp82, stronger effect = lower value 1.02 | S. cerevisiae deletion strains, locus YPL241C, strain CIN2, stronger effect = lower value 1 | S. cerevisiae deletion strains, locus YPR119W, strain clb2, stronger effect = lower value 0.996 | S. cerevisiae deletion strains, locus YPR141C, strain kar3, stronger effect = lower value 1.01 | S. cerevisiae deletion strains, locus YPR163C, strain tif3, stronger effect = lower value 0.976 | S. cerevisiae deletion strains, locus YPR167C, strain met16, stronger effect = lower value 0.988 | S. cerevisiae deletion strains, strain wtn01, stronger effect = lower value 0.95 | S. cerevisiae strains, strain wild type, stronger effect = lower value 0.972
active: S. cerevisiae deletion strains, locus YLR113W, strain HOG1, stronger effect = lower value 0.581 | S. cerevisiae deletion strains, locus YLR268W, strain sec22, stronger effect = lower value 0.826 | S. cerevisiae deletion strains, locus YLR418C, strain cdc73, stronger effect = lower value 0.828 | S. cerevisiae deletion strains, locus YNL183C, strain NPR1, stronger effect = lower value 0.789 | S. cerevisiae deletion strains, locus YNL271C, strain bni1, stronger effect = lower value 0.913 | S. cerevisiae deletion strains, locus YNL298W, strain CLA4, stronger effect = lower value 0.834 | S. cerevisiae deletion strains, locus YNL307C, strain MCK1, stronger effect = lower value 0.872
